CYP2C9 act – human CYP2C9 activators, primary screen, biochemical, luminescence. Cytochrome P450 2C9 (Homo sapiens), P11712. recombinant CYP2C9, luciferin-H conversion; stronger effect = higher value; factor 1 = untreated enzyme, 0 = blocked. activation factor at 5 µM. actives 1.4% (n = 96,000). AID 1024, 2008;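 active = activation factor of 2 or more for CYP2C9 at a 5 µM dose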
Target sequence (P11712 whole entry, looked up): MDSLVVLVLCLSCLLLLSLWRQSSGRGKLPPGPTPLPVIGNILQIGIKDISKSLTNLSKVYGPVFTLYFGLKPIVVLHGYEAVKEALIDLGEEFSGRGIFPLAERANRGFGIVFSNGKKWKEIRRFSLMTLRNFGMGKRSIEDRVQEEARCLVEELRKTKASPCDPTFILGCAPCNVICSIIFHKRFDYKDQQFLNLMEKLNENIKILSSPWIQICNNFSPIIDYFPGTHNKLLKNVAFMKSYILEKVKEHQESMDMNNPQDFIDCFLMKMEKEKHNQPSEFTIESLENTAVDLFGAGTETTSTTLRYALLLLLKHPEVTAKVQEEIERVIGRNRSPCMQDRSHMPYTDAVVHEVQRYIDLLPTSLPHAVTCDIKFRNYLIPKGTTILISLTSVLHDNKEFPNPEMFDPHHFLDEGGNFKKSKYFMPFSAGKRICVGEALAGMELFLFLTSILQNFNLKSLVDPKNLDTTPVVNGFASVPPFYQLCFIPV
CYP2C9 inhib – blockers of cytochrome P450 2C9 activity – biochemical, luminescence, ADME assay, primary screen | CYP2C9 Supersomes, luciferin-H conversion | inhibition, % at 5 µM | actives 20% (n = 96,000);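 active = blocking of liver enzyme CYP2C9 beyond about 50% at 5 µM, limit read from the data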
CYP2C19 activ – human CYP2C19 activators, primary screen, biochemical, luminescence | activation factor at 5 µM | AID 1025, 2008 | recombinant CYP2C19, luciferin-H EGE luminescence; stronger effect = higher value; 0 = fully inhibited enzyme, 1 = untreated enzyme | Cytochrome P450 2C19 (Homo sapiens), P33261 | 96,000 tested, under 10 active;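 active = activation factor of at least 2 at 5 µM in the primary screen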
PostGolgi ctrl – growth inhibition of yeast control strain, primary screen, counter-screen for post-Golgi transport modulator project; inhibition, % at 10 µM; AID 738, 2007; actives 5% (n = 98,000); efflux-deficient yeast background strain, growth absorbance A615, 16 h
PostGolgi yeast – phenotypic screen on post-Golgi transport, primary screen; actives 0.9% (n = 98,000); post-Golgi transport phenotypic cell assay; inhibition, % at 10 µM; AID 739, 2007;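 also: yeast cells grown in 1536-well plates; yeast grown about 18 h at 30C before absorbance read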
CYP2C19 inhib – blockers of cytochrome P450 2C19 activity – biochemical, luminescence, ADME assay, primary screen. P33261. CYP2C19 Supersomes, luciferin-H EGE luminescence, 30 min. inhibition, % at 5 µM. actives 21% (n = 96,000). AID 778, 2007;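 active = CYP2C19 inhibition above a set limit at 5 µM in the primary screen, cut at about 50% in these data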
Numbers stand for hits; i = inactive; nt = not tested or not shown. An excerpt weighted towards active compounds, which were near 32% of everything screened. Rule as the data show it, unless noted: active = inhibition above about 30%; inactive = the rest.

SMILES | CYP2C9 act | CYP2C9 inhib | CYP2C19 activ | PostGolgi ctrl | PostGolgi yeast | CYP2C19 inhib
COc1ccc2cc(CN(CC3CCCO3)S(=O)(=O)c3ccccc3Cl)c(=O)[nH]c2c1 (stereo not given) | i | 98.9 | i | i | i | 58.1
Cc1oc(C(=O)O)cc1COc1ccc2c3c(c(=O)oc2c1)CCC3 | i | i | i | i | i | i
Cc1nc(N)sc1N=Nc1ccc(F)cc1 | i | i | i | i | i | i
Cc1cccc(-n2ncc3c(NCc4ccccn4)ncnc32)c1 | i | i | i | i | i | i
c1ccc(-n2ncc3c(NCc4ccccn4)ncnc32)cc1 | i | 70 | i | i | i | i
COc1ccc(-c2cc(=O)oc3c(C)c(OCc4nn[nH]n4)ccc23)cc1 | i | 97.1 | i | i | i | 78.7
O=S(=O)(c1ccc(Cl)s1)N1CCN(c2ncccn2)CC1 | i | i | i | i | i | i
COc1ccc(S(=O)(=O)N2CCC(O)(c3ccc(Cl)cc3)CC2)cc1 | 2.3 | i | i | i | i | 68
CN1CCN(/C=N/c2c(C#N)cnn2Cc2ccccc2)CC1 | i | i | i | i | i | i
COc1cc(/C=C(/C(=O)c2cccs2)c2nc3ccccc3[nH]2)cc(OC)c1O | i | 86 | i | i | i | 51
O=C1NC2c3ccccc3C(=O)N2c2c1cnn2-c1ccccc1 (stereo not given) | nt | nt | nt | i | i | nt
COc1ccc(NC(=O)CSc2n[nH]c(N)n2)c([N+](=O)[O-])c1 | i | i | i | i | i | i
O=C(c1ccco1)N1CCN(c2cc(=O)n(-c3ccc(Cl)cc3)c(=O)[nH]2)CC1 | i | i | i | i | i | i
CC1=C(C(=O)OC(C)C)C(c2cccc(F)c2)n2ncnc2N1 (stereo not given) | i | i | i | i | i | i
O=C(CN(Cc1ccco1)C(=O)Cn1nnc(-c2ccc(F)cc2)n1)NC1CCCC1 | i | i | i | i | i | i
Cc1ccc(S(=O)(=O)N2CCN(C(=O)COc3ccc(-c4nnco4)cc3)CC2)cc1 | i | i | i | i | i | i
O=C(NC(O)C(=O)c1cccs1)c1cccnc1 (stereo not given) | i | i | i | i | i | i
CCOCCCNC(=O)c1c[nH]c2ccc(S(=O)(=O)Nc3cccc(OC)c3)cc2c1=O | i | 68 | i | i | i | i
Cc1c(C(=O)OCCOc2ccccc2)[nH]c2c1C(=O)CCC2 | i | 91.0 | i | i | i | 91.0
CCN(C(=O)CSc1ccc2c(c1)OCCO2)C1CCS(=O)(=O)C1 (stereo not given) | i | i | i | i | i | i
COc1nc(OC)nc(N2CCC(C(=O)NCc3ccc(F)cc3)CC2)n1 | i | i | i | i | i | i
CCOC(=O)c1sc(NC(=O)CSc2ncn(-c3ccccc3)n2)nc1C | i | i | i | i | i | i
CCC1(C)Cc2ccccc2-c2nc(-c3ccccc3)oc(=O)c21 (stereo not given) | i | i | i | i | i | i
COc1cc(Cl)c(S(=O)(=O)NCCCN2CCOCC2)cc1Cl | i | i | i | i | i | i
O=C(c1ccc(Cl)cc1)c1cn[nH]c1-c1ccccc1O | i | 86 | i | i | i | 95
SMILES | CYP2C9 act | CYP2C9 inhib | CYP2C19 activ | PostGolgi ctrl | PostGolgi yeast | CYP2C19 inhib
COC(=O)c1ccccc1NC(=O)CN1C(=O)C2CCCN2c2ncc(Cl)cc21 (stereo not given) | i | 67 | i | i | i | i
CCOC(=O)c1ccc2ncc(C(=O)OCC)c(NCCCN3CCOCC3)c2c1 | i | 88 | i | i | i | 83
Cc1ccc2c(c1)N(C(=O)c1ccco1)C(C)(C)c1ssc(=S)c1-2 | i | 54 | i | i | i | i
COc1ccc([N+](=O)[O-])cc1NCc1ccccc1C | i | 69 | i | i | i | 68
Cc1cc(-c2c(C)[nH]n(-c3ccc(Cl)cc3)c2=O)n[nH]1 | i | 54.7 | i | i | i | i
CCOc1ccc(OCC)c(NC(=O)C2CCCN(S(=O)(=O)c3cccs3)C2)c1 (stereo not given) | i | i | i | i | i | i
Cc1ccc(C(C#N)c2ccc3c(C(F)(F)F)cc(C(F)(F)F)nc3n2)cc1 (stereo not given) | i | 84 | i | i | i | i
COc1nc2c(C)cccc2cc1-c1noc(-c2ccco2)n1 | i | i | i | i | i | i
COc1ccc(N2CCN(c3nc(NCCO)nc(N4CCOCC4)n3)CC2)cc1 | i | 80 | i | 31 | i | 59
Cc1cc(OCC(=O)c2ccc(F)cc2)ccc1N1C(=O)CCC1=O | i | i | i | i | i | i
N=c1n(CCO)c2ccccc2n1Cc1ccc(Cl)cc1 | i | i | i | i | i | i
Nn1c(SCC(=O)N2CCCc3ccccc32)nnc1-c1ccccc1 | i | i | i | i | i | i
Cc1cccc(N(C(=O)Nc2ccccc2)C2=NCC(C)S2)c1 (stereo not given) | i | 81 | i | i | i | 68
COC(=O)CSc1ncccc1-c1nc2ccccc2[nH]1 | i | i | i | i | i | 59.1
O=C(OCc1ccc2c(c1)OCO2)c1ccc(S(=O)(=O)N2CCCCC2)cc1 | i | i | i | i | i | i
O=C(NCc1ccc(F)cc1)c1ccc(CS(=O)(=O)Cc2ccc(F)cc2)o1 | i | i | i | i | i | i
Cn1cc(/C=N/n2cnc3scc(-c4ccccc4)c3c2=O)c2ccccc21 | i | i | i | i | i | i
COC(=O)C1=C(C(=O)OC)SC(=C2C(=S)C(C)(C)N(C(=O)CC(C)C)c3ccccc32)S1 | i | i | i | i | i | 70
O=C(c1cccc(S(=O)(=O)NCc2ccccc2)c1)N1CCN(Cc2ccccc2)CC1 | i | i | i | i | i | 65
COC(=O)C1=C(C)N2C(=O)CSC2=NC1c1ccc2c(c1)OCO2 (stereo not given) | i | 50 | i | nt | nt | 65
CCn1nc(C)c(C(=O)Nc2cc(Oc3ccc(Cl)cc3)cc([N+](=O)[O-])c2)c1C | i | i | i | i | i | i
O=C1CN(C(=O)COC(=O)C2=COCCO2)c2ccccc2N1 | i | i | i | i | i | i
COc1cccc(NC(=O)Cn2c(-c3cncs3)nc3ccccc32)c1 | i | 83 | i | i | i | 76
Clc1ccc(-n2cnnn2)cc1 | i | i | i | i | i | i
COc1cccc(OCCn2ccnc2)c1 | nt | nt | nt | i | i | nt
SMILES | CYP2C9 act | CYP2C9 inhib | CYP2C19 activ | PostGolgi ctrl | PostGolgi yeast | CYP2C19 inhib
CCC(=O)Nc1ccc(S(=O)(=O)N2CCCCC2)cc1OC | 2.4 | i | i | i | i | 67
O=C(c1cccs1)N1CCC(c2nc(-c3ccc(S(=O)(=O)N4CCOCC4)cc3)no2)CC1 | i | 62 | i | i | i | i
O=C(N/N=C/c1cn(-c2ccccc2)nc1-c1ccccc1)c1ccco1 | i | i | i | i | i | i
CCOC(=O)c1oc2ccc(S(=O)(=O)Nc3ccc4c(c3)n(C)c(=O)n4C)cc2c1C | i | 94 | i | i | i | 79
CC1CCCN(C(=O)c2cc(F)c(F)cc2Cl)C1 (stereo not given) | i | i | i | i | i | i
CN(CC(=O)Nc1ccc(Cl)cc1)CC(=O)Nc1cc(Cl)ccc1C#N | i | i | i | 39 | i | 63
